TAR Tat displ: TAR RNA-Tat peptide displacers, HIV-1, primary screen, biochemical, FRET, FAM/TAMRA-labeled Tat | 100,000 tested, 0.6% active | z-score (no concentration beside the values) | HIV-1 TAR RNA, Tat peptide displacement FRET; stronger effect = higher value; active = z-score of 3 or more in at least 2 runs
CDC25B-CDK2 inh: primary biochemical HTRF screen for blockers of M-phase inducer phosphatase 2 binding to CDK2/cyclin A; P30305+P24941; HTRF CDC25B-CDK2/CyclinA binding, anti-His/anti-Flag; stronger effect = higher value; z-score (no concentration beside the values); 94,000 tested, 0.72% active; in the data active = z-score above about 3.2
Starred values were filed as active, the others as inactive; · = no result given. The list is not random: actives were taken first. Their share in the collection is about 0.93%.

SMILES	TAR Tat displ	CDC25B-CDK2 inh
c1cncc(-c2nc3c4ccccc4nc(NCCc4c[nH]c5ccccc45)n3n2)c1	0.22	0.22
CN(CC1COc2ccccc2O1)S(=O)(=O)c1ccc2c(c1)NC(=O)CCS2 (stereo not drawn)	1.4	·
COC(=O)C1=C(OC(=O)CN2C(=O)CCC2=O)c2ccccc2S(=O)(=O)N1C	0.59	-2.2
O=C(Nc1ccc(Cl)c(Cl)c1)Nn1cnnc1	·	18*
O=C(Nc1ccc2oc(-c3ccc(F)cc3)nc2c1)c1ccc([N+](=O)[O-])o1	2.4	0.59
CC1CCN(C(=O)CCc2nc3sc4c(c3c(=O)[nH]2)CCCC4)CC1	0.18	·
COc1ccc(N2CSC3=C(C#N)C(c4ccc(Br)cc4)CC(=O)N3C2)c(OC)c1 (stereo not drawn)	0.32	2.4
Clc1ccc(C2C3=C(Nc4ncnn42)c2ccccc2OCC3)cc1 (stereo not drawn)	0.49	2.3
Fc1ccccc1CN1CCN(Cc2cccc3ccccc23)CC1	·	0.23
Cc1ccccc1N1CSC2=C(C#N)C(c3ccc(Cl)cc3)CC(=O)N2C1 (stereo not drawn)	-2.6	2
CC(=O)Nc1nn2c(-c3ccco3)nnc2s1	1.5	-1.2
Cc1ccc(NC(=O)c2ccc3nn(CC(=O)Nc4ccc(Br)cc4)c(=O)n3c2)cc1	0.34	-0.97
C=CCOc1c(Cl)cc(CNc2ccc3[nH]c(=O)[nH]c3c2)cc1OC	1.6	-0.61
Cc1cccc(CSc2nc3c(c(=O)[nH]2)C(c2ccc(O)c(O)c2)CC(=O)N3)c1 (stereo not drawn)	12*	-0.51
COc1ccc(S(=O)(=O)N(CCc2ccccc2)CCS(=O)(=O)N2CCNCC2)cc1	0.45	·
COc1ccc(S(=O)(=O)NCCc2nnc3ccc(SCc4ccccc4)nn23)cc1	1.3	·
Cc1noc(-c2ccccc2)c1NC(=O)NCC1COc2ccccc2O1 (stereo not drawn)	·	7*
CCOC(=O)C1=C(C(=O)OCC)SC(=C2C(=S)C(C)(C)Nc3ccc(C)cc32)S1	1.2	19*
COC(=O)c1ccc2c(c1)C1C=CCC1C(c1cccc3ccccc13)N2 (stereo not drawn)	-14	-0.77
COc1ccc(N2CSC3=C(C#N)C(c4ccc(O)c(OC)c4)CC(=O)N3C2)c(OC)c1 (stereo not drawn)	-4.1	3.5*
Cc1cc(C(=O)C(=O)Nc2nnc(-c3ccco3)s2)c(C)n1-c1cccc(Cl)c1	8.6*	-0.62
O=C(NCCN1CCc2ccccc2C1)Nc1ccccc1F	-0.3	-0.6
COCCNC(=O)Nc1ccc2nc(NS(C)(=O)=O)sc2c1	0.39	·
Oc1cc(O)c2c(c1)O[C@H](c1ccc(O)c(O)c1)[C@H](O)C2	24*	·
Cc1ccc(OCc2cc(=O)n3nc(C)sc3n2)c(C)c1	-0.78	-1.7
SMILES	TAR Tat displ	CDC25B-CDK2 inh
Cc1ccc(S(=O)(=O)N2CCc3cc(-c4ccsc4)ccc32)cc1	-0.56	1.2
O=c1nc2c(-c3ccccc3)n[nH]n2c2cc(Cl)ccc12	3.8	-1.6
O=c1cc(-c2cc(O)c(O)c([C@@H]3O[C@H](CO)[C@@H](O)[C@H](O)[C@H]3O)c2)oc2cc(O[C@@H]3O[C@H](CO)[C@@H](O)[C@H](O)[C@H]3O)cc(O)c12	25*	·
Fc1ccccc1-c1ccc(-c2nn3c(-c4ccco4)nnc3s2)o1	20*	-0.12
Cc1ccc(C2CC(=O)N3CN(c4ccc(N(C)C)cc4)CSC3=C2C#N)cc1 (stereo not drawn)	-1.1	6.7*
CC(C)COc1ccc2c(c1)c1c3n2CCNC3CCC1 (stereo not drawn)	·	-3.1
Cc1cccnc1NC(=O)Nc1ccc2c(c1)N(C)C(=O)CS2	-1.5	5.7
CC1CC(C)CN(c2ncnc3onc(-c4ccc(F)cc4)c23)C1 (stereo not drawn)	-0.65	·
CCCc1nn2c(=O)cc(COc3cc(C)ccc3C)nc2s1	0.21	0
COc1ccc(C2CC(=O)N3CN(C(C)c4ccccc4)CSC3=C2C#N)cc1 (stereo not drawn)	-1.9	5.3*
O=C(CSc1ccsc1[N+](=O)[O-])Nc1ccc(Br)cc1F	13*	3.6
COCCN1C(=O)c2[nH]nc(-c3ccccc3O)c2C1c1ccc(Br)cc1 (stereo not drawn)	1.9	-1.1
CCN(CC)c1ccc(NS(=O)(=O)c2cc3[nH]c(=O)c(=O)[nH]c3cc2C)c(C)c1	14*	·
Cc1ccc(C(=O)NCC2COCCO2)cc1NC(=O)C1=CSCCO1 (stereo not drawn)	0.36	·
CCOCCCNc1cc(N2CCN(C3CCCCC3)CC2)c2noc3c2c1C(=O)c1ccccc1-3	1.5	-1.8
CCc1nnc(SCC(=O)Nc2cc(Cl)ccc2OC)c2cc3oc(C)cc3n12	2	·
CN(C)c1ccc(C2Nc3cccc4cccc(c34)N2)cc1	1.5	-0.66
CCc1ccc(C(=O)c2cnc3cc4c(cc3c2N2CCCC2)OCO4)cc1	-0.89	-0.75
O=C1C(NC2CCCCC2)=C(N2CCCCC2)C(=O)c2ccccc21	·	5*
c1csc(-c2nc(-c3cccs3)c(-c3cccs3)[nH]2)c1	-0.71	19*
O=C1c2ccccc2C(=O)N1c1cccc(-c2csc(Nc3cccc4ccccc34)n2)c1	·	19*
O=C(Nc1nnc2n1CCCS2)C1CCCC1	5.2	·
O=C1CC(c2ccccc2Cl)C2=C(CC(c3ccccc3Cl)CC2=O)N1 (stereo not drawn)	15*	3
CC(C)OC(=O)c1ccc2[nH]c3c(c2c1)CCCC3	-1.5	18*
COc1ccc(OC)c(NC(=O)Nc2c(C)nc3nc[nH]n3c2=O)c1	1.6	·
SMILES	TAR Tat displ	CDC25B-CDK2 inh
N#CC1=C2N=C(N)c3ccccc3N2C2=C(C(=O)CCC2)C1c1ccccc1F (stereo not drawn)	-5.2	18*
O=C(O)CCCNc1cc(N2CCN(C3CCCCC3)CC2)c2noc3c2c1C(=O)c1ccccc1-3	-3.4	13*
CCn1nc(-c2ccccc2Br)nc2c(=O)n(C)c(=O)nc1-2	0.43	12*
CCCN1CCN(CCCNc2nn3nnnc3c3ccccc23)CC1	0.35	-1.7
COc1ccc(OC)c(C2CCN(S(=O)(=O)c3ccc(-c4coc(C)n4)cc3)C2)c1 (stereo not drawn)	-0.73	·
CC(=O)C[n+]1cccc2cccc(O)c21	·	2.2
Cc1cccc(-c2nnn3c2nc(NCc2ccco2)c2ccccc23)c1	7.8*	-1.8
c1ccc(-c2noc(-c3ccncc3)n2)cc1	-0.35	0.08
Cc1ccc2nc(NC3=NCN(CCN4CCOCC4)CN3)nc(C)c2c1	2.4	0.22
O=C(Nc1cccc(O)c1)c1cccc(N2C(=O)c3cccc([N+](=O)[O-])c3C2=O)c1	·	5.1*
C#CC[n+]1cccc2cc(O)ccc21	·	5.2*
O=C1c2ccccc2C(Nc2ccccc2F)N1c1ccc(Cl)cc1 (stereo not drawn)	1.1	-1.2
CN(C)CCCNc1cc(N2CCOCC2)c2noc3c2c1C(=O)c1ccccc1-3	12*	-2.6
O=C(O[C@@H]1Cc2c(O)cc(O)cc2O[C@@H]1c1cc(O)c(O)c(O)c1)c1cc(O)c(O)c(O)c1	25*	·
Cc1cc2c(cc3c(SCC(=O)Nc4ccccc4F)nncn32)o1	0.66	·
CCOc1ccc2ncc(S(=O)(=O)c3ccc(C)cc3)c(N3CCCC3)c2c1	0.15	5.2*
Cn1c(=O)[nH]c2nnc(-c3cccnc3)nc2c1=O	0.12	-1.7
C=CCSc1nnc(NC(=O)c2cc(=O)c3cc(Cl)ccc3o2)s1	2.2	0.15
COc1cc(NS(=O)(=O)c2cc(-c3onc(C)c3C)ccc2C)cc(OC)c1	0.78	·
COc1cscc1C(=O)Nc1cc(C(F)(F)F)cc(C(F)(F)F)c1	·	-0.73
CN1CCc2c(sc(-n3cccc3)c2CNC(=O)NC2CCCC2)C1	-7.1	·
COc1c(O)cc2c(c1O)[C@@H]1O[C@H](CO)[C@@H](O)[C@H](O)[C@H]1OC2=O	1.9	·

Compound activity as filed in PubChem.
